# According to the supplement of paper PMC12282887:
# ± gives the standard deviation of the averaged measurements.
# Experiments:
# Test in all cases: promoter activity interaction Z-score (Lux/OD deviation from empty-vector control); higher = stronger promoter induction by the compound
# [1] = tested on: E. coli BW25113 acrABp lux reporter
# How it was run: (§1)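 At 37°C, E. coli BW25113 reporter cultures in 40 µl LB Lennox in 384-well plates were read for OD600 and luminescence every 30 min for 12 h. Windows were 0–8 h for wild type and 1–9 h for deletion strains, and wells under 10% of the median growth value were removed. The score is the Z-transformed residual of growth-normalised luminescence against a control fit.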
# [2] = tested on: E. coli BW25113 micFp lux reporter
# How it was run: as §1
# [3] = tested on: E. coli BW25113 ompFp lux reporter
# How it was run: as §1
# [4] = tested on: E. coli BW25113 robp lux reporter
# How it was run: as §1
# [5] = tested on: E. coli BW25113 soxSp lux reporter
# How it was run: as §1
# [6] = tested on: E. coli BW25113 tolCp lux reporter
# How it was run: as §1
# [7] = tested on: E. coli BW25113 marRABp lux reporter
# How it was run: as §1
# [8] = 0.11 µg/ml, genetic background: wild type
# [9] = 0.11 µg/ml, genetic background: ΔmarA
# [10] = 0.11 µg/ml, genetic background: Δrob
# [11] = 0.11 µg/ml, genetic background: ΔsoxS
# [12] = 0.23 µg/ml, genetic background: wild type
# [13] = 0.23 µg/ml, genetic background: ΔmarA
# [14] = 0.23 µg/ml, genetic background: Δrob
# [15] = 0.23 µg/ml, genetic background: ΔsoxS
# [16] = 0.46 µg/ml, genetic background: wild type
# [17] = 0.46 µg/ml, genetic background: ΔmarA
# [18] = 0.46 µg/ml, genetic background: Δrob
# [19] = 0.46 µg/ml, genetic background: ΔsoxS
# [20] = 9.8 µg/ml, genetic background: wild type
# [21] = 9.8 µg/ml, genetic background: ΔmarA
# [22] = 9.8 µg/ml, genetic background: Δrob
# [23] = 9.8 µg/ml, genetic background: ΔsoxS
# [24] = 19.5 µg/ml, genetic background: wild type
# [25] = 19.5 µg/ml, genetic background: ΔmarA
# [26] = 19.5 µg/ml, genetic background: Δrob
# [27] = 19.5 µg/ml, genetic background: ΔsoxS
# [28] = 39 µg/ml, genetic background: wild type
# [29] = 39 µg/ml, genetic background: ΔmarA
# [30] = 39 µg/ml, genetic background: Δrob
# [31] = 39 µg/ml, genetic background: ΔsoxS
smiles,measurement,setting,value
N[C@@H](C(=O)N[C@@H]1C(=O)N2C(C(=O)O)=C(Cl)CS[C@H]12)c1ccccc1 [Cefaclor],promoter activity interaction Z-score,[1]; [8],-0.0672 ± 0.0046
same,promoter activity interaction Z-score,[1]; [9],0.0667 ± 0.63
same,promoter activity interaction Z-score,[1]; [10],-0.0825 ± 0.022
same,promoter activity interaction Z-score,[1]; [11],0.202 ± 0.33
same,promoter activity interaction Z-score,[1]; [12],0.0822 ± 0.27
same,promoter activity interaction Z-score,[1]; [13],-0.226 ± 0.26
same,promoter activity interaction Z-score,[1]; [14],-0.0254 ± 0.2
same,promoter activity interaction Z-score,[1]; [15],0.108 ± 0.18
same,promoter activity interaction Z-score,[1]; [16],-0.327 ± 0.23
same,promoter activity interaction Z-score,[1]; [17],0.267 ± 0.91
same,promoter activity interaction Z-score,[1]; [18],0.0322 ± 0.2
same,promoter activity interaction Z-score,[1]; [19],0.0468 ± 0.32
same,promoter activity interaction Z-score,[2]; [8],-0.186 ± 0.14
same,promoter activity interaction Z-score,[2]; [9],-0.0579 ± 0.053
same,promoter activity interaction Z-score,[2]; [10],-0.0069 ± 0.16
same,promoter activity interaction Z-score,[2]; [11],-0.168 ± 0.014
same,promoter activity interaction Z-score,[2]; [12],0.286 ± 0.18
same,promoter activity interaction Z-score,[2]; [13],0.0237 ± 0.12
same,promoter activity interaction Z-score,[2]; [14],-0.137 ± 0.035
same,promoter activity interaction Z-score,[2]; [15],-0.23 ± 0.11
same,promoter activity interaction Z-score,[2]; [16],-0.0523 ± 0.022
same,promoter activity interaction Z-score,[2]; [17],-0.0548 ± 0.1
same,promoter activity interaction Z-score,[2]; [18],0.072 ± 0.35
same,promoter activity interaction Z-score,[2]; [19],0.0997 ± 0.0034
same,promoter activity interaction Z-score,[3]; [8],-0.0486 ± 0.033
same,promoter activity interaction Z-score,[3]; [9],0.00202 ± 0.074
same,promoter activity interaction Z-score,[3]; [10],-0.037 ± 0.097
same,promoter activity interaction Z-score,[3]; [11],0.00353 ± 0.4
same,promoter activity interaction Z-score,[3]; [12],0.205 ± 0.32
same,promoter activity interaction Z-score,[3]; [13],-0.158 ± 0.14
same,promoter activity interaction Z-score,[3]; [14],0.0924 ± 0.14
same,promoter activity interaction Z-score,[3]; [15],-0.0604 ± 0.083
same,promoter activity interaction Z-score,[3]; [16],-0.3379 ± 0.00077
same,promoter activity interaction Z-score,[3]; [17],0.243 ± 0.29
same,promoter activity interaction Z-score,[3]; [18],0.261 ± 0.15
same,promoter activity interaction Z-score,[3]; [19],0.0432 ± 0.23
same,promoter activity interaction Z-score,[4]; [8],0.143 ± 0.35
same,promoter activity interaction Z-score,[4]; [9],-0.548 ± 0.49
same,promoter activity interaction Z-score,[4]; [10],-0.0741 ± 0.49
same,promoter activity interaction Z-score,[4]; [11],-0.204 ± 0.27
same,promoter activity interaction Z-score,[4]; [12],0.403 ± 0.76
same,promoter activity interaction Z-score,[4]; [13],-0.533 ± 0.12
same,promoter activity interaction Z-score,[4]; [14],-0.17 ± 0.038
same,promoter activity interaction Z-score,[4]; [15],0.0114 ± 0.73
same,promoter activity interaction Z-score,[4]; [16],-0.312 ± 0.44
same,promoter activity interaction Z-score,[4]; [17],-0.025 ± 0.62
same,promoter activity interaction Z-score,[4]; [18],-0.475 ± 0.67
same,promoter activity interaction Z-score,[4]; [19],-0.073 ± 1.2
same,promoter activity interaction Z-score,[5]; [8],0.0812 ± 0.014
same,promoter activity interaction Z-score,[5]; [9],0.114 ± 0.011
same,promoter activity interaction Z-score,[5]; [10],0.166 ± 0.057
same,promoter activity interaction Z-score,[5]; [11],0.145 ± 0.29
same,promoter activity interaction Z-score,[5]; [12],0.222 ± 0.12
same,promoter activity interaction Z-score,[5]; [13],0.143 ± 0.22
same,promoter activity interaction Z-score,[5]; [14],0.159 ± 0.22
same,promoter activity interaction Z-score,[5]; [15],0.00336 ± 0.19
same,promoter activity interaction Z-score,[5]; [16],-0.146 ± 0.12
same,promoter activity interaction Z-score,[5]; [17],-0.0654 ± 0.045
same,promoter activity interaction Z-score,[5]; [18],0.255 ± 0.11
same,promoter activity interaction Z-score,[5]; [19],-0.0397 ± 0.37
same,promoter activity interaction Z-score,[6]; [8],-0.564 ± 0.28
same,promoter activity interaction Z-score,[6]; [9],0.134 ± 0.67
same,promoter activity interaction Z-score,[6]; [10],0.613 ± 0.26
same,promoter activity interaction Z-score,[6]; [11],-0.636 ± 0.056
same,promoter activity interaction Z-score,[6]; [12],0.674 ± 0.6
same,promoter activity interaction Z-score,[6]; [13],-0.149 ± 1.3
same,promoter activity interaction Z-score,[6]; [14],0.0751 ± 0.037
same,promoter activity interaction Z-score,[6]; [15],-0.124 ± 0.055
same,promoter activity interaction Z-score,[6]; [16],-0.115 ± 0.33
same,promoter activity interaction Z-score,[6]; [17],-0.727 ± 1.3
same,promoter activity interaction Z-score,[6]; [18],-0.374 ± 0.56
same,promoter activity interaction Z-score,[6]; [19],-0.124 ± 0.67
c1ccc(-c2ccccn2)nc1 [2-2-Bipyridyl],promoter activity interaction Z-score,[1]; [20],-0.38 ± 0.11
same,promoter activity interaction Z-score,[1]; [21],-0.262 ± 0.49
same,promoter activity interaction Z-score,[1]; [22],-0.666 ± 0.24
same,promoter activity interaction Z-score,[1]; [23],-0.339 ± 0.48
same,promoter activity interaction Z-score,[1]; [24],-0.678 ± 0.23
same,promoter activity interaction Z-score,[1]; [25],0.0964 ± 1.5
same,promoter activity interaction Z-score,[1]; [26],-0.696 ± 0.048
same,promoter activity interaction Z-score,[1]; [27],-0.763 ± 0.36
same,promoter activity interaction Z-score,[1]; [28],-0.446 ± 0.45
same,promoter activity interaction Z-score,[1]; [29],1.4 ± 0.6
same,promoter activity interaction Z-score,[1]; [30],-0.276 ± 0.72
same,promoter activity interaction Z-score,[1]; [31],-0.305 ± 0.33
same,promoter activity interaction Z-score,[7]; [20],0.799 ± 0.78
same,promoter activity interaction Z-score,[7]; [21],0.4 ± 0.48
same,promoter activity interaction Z-score,[7]; [22],-0.042 ± 0.093
same,promoter activity interaction Z-score,[7]; [23],-0.2756 ± 0.0019
same,promoter activity interaction Z-score,[7]; [24],0.288 ± 0.12
same,promoter activity interaction Z-score,[7]; [25],0.637 ± 0.14
same,promoter activity interaction Z-score,[7]; [26],-0.32 ± 0.14
same,promoter activity interaction Z-score,[7]; [27],-0.0307 ± 0.0061
same,promoter activity interaction Z-score,[7]; [28],2.32 ± 0.13
same,promoter activity interaction Z-score,[7]; [29],2.22 ± 0.2
same,promoter activity interaction Z-score,[7]; [30],1.59 ± 0.24
same,promoter activity interaction Z-score,[7]; [31],1.67 ± 0.33
same,promoter activity interaction Z-score,[2]; [20],0.412 ± 0.33
same,promoter activity interaction Z-score,[2]; [21],0.243 ± 0.14
same,promoter activity interaction Z-score,[2]; [22],0.0359 ± 0.019
same,promoter activity interaction Z-score,[2]; [23],0.7191 ± 0.0054
same,promoter activity interaction Z-score,[2]; [24],1.15 ± 0.4
same,promoter activity interaction Z-score,[2]; [25],0.622 ± 0.29
same,promoter activity interaction Z-score,[2]; [26],0.498 ± 0.0061
same,promoter activity interaction Z-score,[2]; [27],3.01 ± 0.73
same,promoter activity interaction Z-score,[2]; [28],5.52 ± 0.58
same,promoter activity interaction Z-score,[2]; [29],0.943 ± 0.12
same,promoter activity interaction Z-score,[2]; [30],7.21 ± 1.5
same,promoter activity interaction Z-score,[2]; [31],9.5118 ± 0.00024
same,promoter activity interaction Z-score,[3]; [20],-0.0949 ± 0.034
same,promoter activity interaction Z-score,[3]; [21],-0.555 ± 0.58
same,promoter activity interaction Z-score,[3]; [22],-0.389 ± 0.39
same,promoter activity interaction Z-score,[3]; [23],-0.351 ± 0.17
same,promoter activity interaction Z-score,[3]; [24],-0.745 ± 0.54
same,promoter activity interaction Z-score,[3]; [25],-0.948 ± 0.58
same,promoter activity interaction Z-score,[3]; [26],-0.682 ± 0.16
same,promoter activity interaction Z-score,[3]; [27],-0.195 ± 0.78
same,promoter activity interaction Z-score,[3]; [28],-1.5 ± 0.86
same,promoter activity interaction Z-score,[3]; [29],-1.52 ± 0.45
same,promoter activity interaction Z-score,[3]; [30],-0.777 ± 0.2
same,promoter activity interaction Z-score,[3]; [31],0.325 ± 1.2
same,promoter activity interaction Z-score,[4]; [20],-0.0517 ± 0.47
same,promoter activity interaction Z-score,[4]; [21],0.352 ± 0.77
same,promoter activity interaction Z-score,[4]; [22],-0.375 ± 0.059
same,promoter activity interaction Z-score,[4]; [23],-0.326 ± 0.77
same,promoter activity interaction Z-score,[4]; [24],-0.772 ± 0.88
same,promoter activity interaction Z-score,[4]; [25],0.322 ± 0.12
same,promoter activity interaction Z-score,[4]; [26],-0.387 ± 0.49
same,promoter activity interaction Z-score,[4]; [27],-0.7 ± 0.084
same,promoter activity interaction Z-score,[4]; [28],-0.663 ± 1
same,promoter activity interaction Z-score,[4]; [29],0.193 ± 0.17
same,promoter activity interaction Z-score,[4]; [30],0.111 ± 0.013
same,promoter activity interaction Z-score,[4]; [31],1.63 ± 3.1
